Each sequence was assayed against GST-Hu-p50 (Homo sapiens, UniProt P19838 7-356) (assay: protein-binding microarray (PBM); PBM: ~300 nM protein, 6 mM HEPES pH 7.8, 80 mM KCl, 0.5 mM EDTA, 0.5 mM EGTA, 6% glycerol, 35 ng/ul poly-dIdC, 1% milk, 1 h, room temperature; Ap Aiptasia and Nv Nematostella (sea anemones) / Co Capsaspora / Aq Amphimedon (sponge) / Dm Drosophila / Hu human; RHD is the Rel homology domain; high values mean tight binding). Conditions: dsDNA, one strand shown.
Chain of GST-Hu-p50 (P19838 7-356): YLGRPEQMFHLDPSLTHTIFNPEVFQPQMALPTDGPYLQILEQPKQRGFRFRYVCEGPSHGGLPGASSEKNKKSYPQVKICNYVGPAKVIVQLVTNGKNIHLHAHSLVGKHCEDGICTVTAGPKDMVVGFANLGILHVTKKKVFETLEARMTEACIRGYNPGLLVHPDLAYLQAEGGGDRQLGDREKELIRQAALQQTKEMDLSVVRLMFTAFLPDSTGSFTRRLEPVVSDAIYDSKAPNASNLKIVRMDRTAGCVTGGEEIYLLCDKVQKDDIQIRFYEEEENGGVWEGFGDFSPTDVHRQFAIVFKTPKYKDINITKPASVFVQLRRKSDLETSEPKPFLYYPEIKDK

Compared with “CCGATTAACATCAGGAAACACCCTGATGTTAATCGGGTCTTGATTCGCTTGACGCTGCTG”, “CCGATTAACATCAGGGAAAAACCTGATGTTAATCGGGTCTTGATTCGCTTGACGCTGCTG” is higher in binding signal: 3.48 z-score for the first, 4.95 z-score for the second.

Going from “CCGATTAACATCACCTTCTTTACTGATGTTAATCGGGTCTTGATTCGCTTGACGCTGCTG” to “CCGATTAACATCACTATTTTCCCTGATGTTAATCGGGTCTTGATTCGCTTGACGCTGCTG”, the binding signal rises from 1.59 z-score to 3.18 z-score.

Going from “CCGATTAACATCACATCTTCCCCTGATGTTAATCGGGTCTTGATTCGCTTGACGCTGCTG” to “CCGATTAACATCAGGCGTTTCCCTGATGTTAATCGGGTCTTGATTCGCTTGACGCTGCTG”, the binding signal falls from 4.51 z-score to 1.83 z-score.

First: CCGATTAACATCATGTCTATCGGTGATGTTAATCGGGTCTTGATTCGCTTGACGCTGCTG
Second: CCGATTAACATCAGCTGAGTAGGTGATGTTAATCGGGTCTTGATTCGCTTGACGCTGCTG
The binding signal of the first is lower: 1.14 z-score for the first, 1.45 z-score for the second.

Compared with “CCGATTAACATCAGGATTTTCCCTGATGTTAATCGGGTCTTGATTCGCTTGACGCTGCTG”, “CCGATTAACATCAAAAAATTCCTTGATGTTAATCGGGTCTTGATTCGCTTGACGCTGCTG” is lower in binding signal: 5 z-score for the first, 1.55 z-score for the second.

First: CCGATTAACATCAGGGGTTACACTGATGTTAATCGGGTCTTGATTCGCTTGACGCTGCTG
Second: CCGATTAACATCAATTTAGACGGTGATGTTAATCGGGTCTTGATTCGCTTGACGCTGCTG
The binding signal of the first is lower: 1.37 z-score for the first, 1.58 z-score for the second.

Going from “CCGATTAACATCAATAAAGTCCCTGATGTTAATCGGGTCTTGATTCGCTTGACGCTGCTG” to “CCGATTAACATCAACCAATTCCCTGATGTTAATCGGGTCTTGATTCGCTTGACGCTGCTG”, the binding signal falls from 5.23 z-score to 2.54 z-score.

Going from “CCGATTAACATCAAAGGGAATTCTGATGTTAATCGGGTCTTGATTCGCTTGACGCTGCTG” to “CCGATTAACATCAAGGGAAAAATTGATGTTAATCGGGTCTTGATTCGCTTGACGCTGCTG”, the binding signal falls from 4.99 z-score to 4.56 z-score.

Compared with “CCGATTAACATCAAGAAATTCCTTGATGTTAATCGGGTCTTGATTCGCTTGACGCTGCTG”, “CCGATTAACATCAATTTTTTCCCTGATGTTAATCGGGTCTTGATTCGCTTGACGCTGCTG” is higher in binding signal: 1.18 z-score for the first, 4.43 z-score for the second.

Going from “CCGATTAACATCACTTTTTTCCCTGATGTTAATCGGGTCTTGATTCGCTTGACGCTGCTG” to “CCGATTAACATCAGAGGTGCTTCTGATGTTAATCGGGTCTTGATTCGCTTGACGCTGCTG”, the binding signal falls from 3.53 z-score to 1.84 z-score.

Compared with “CCGATTAACATCAGGGAAAATCATGATGTTAATCGGGTCTTGATTCGCTTGACGCTGCTG”, “CCGATTAACATCAGGAAAGTCCATGATGTTAATCGGGTCTTGATTCGCTTGACGCTGCTG” is lower in binding signal: 3.98 z-score for the first, 1.14 z-score for the second.

First: CCGATTAACATCAGGCGGTAAGGTGATGTTAATCGGGTCTTGATTCGCTTGACGCTGCTG
Second: CCGATTAACATCAGGAAATTTCATGATGTTAATCGGGTCTTGATTCGCTTGACGCTGCTG
The binding signal of the first is higher: 1.29 z-score for the first, 1.06 z-score for the second.

Going from “CCGATTAACATCAGGGCAAAAAATGATGTTAATCGGGTCTTGATTCGCTTGACGCTGCTG” to “CCGATTAACATCACCCATTCCCCTGATGTTAATCGGGTCTTGATTCGCTTGACGCTGCTG”, the binding signal rises from 1.45 z-score to 5.05 z-score.

Compared with “CCGATTAACATCAATTTTTGCCCTGATGTTAATCGGGTCTTGATTCGCTTGACGCTGCTG”, “CCGATTAACATCAAAGTTTTCCCTGATGTTAATCGGGTCTTGATTCGCTTGACGCTGCTG” is higher in binding signal: 1.07 z-score for the first, 4.49 z-score for the second.

Going from “CCGATTAACATCAGGTAATTACCTGATGTTAATCGGGTCTTGATTCGCTTGACGCTGCTG” to “CCGATTAACATCAGGACTATCCCTGATGTTAATCGGGTCTTGATTCGCTTGACGCTGCTG”, the binding signal falls from 3.47 z-score to 1.81 z-score.

Compared with “CCGATTAACATCAGGGAAGGACCTGATGTTAATCGGGTCTTGATTCGCTTGACGCTGCTG”, “CCGATTAACATCAAATTCCCACGTGATGTTAATCGGGTCTTGATTCGCTTGACGCTGCTG” is higher in binding signal: 1.18 z-score for the first, 2.98 z-score for the second.

Going from “CCGATTAACATCAATAATTTTCCTGATGTTAATCGGGTCTTGATTCGCTTGACGCTGCTG” to “CCGATTAACATCAGGGGAACCTATGATGTTAATCGGGTCTTGATTCGCTTGACGCTGCTG”, the binding signal rises from 1.12 z-score to 4.74 z-score.

First: CCGATTAACATCAGGAAGGCCCCTGATGTTAATCGGGTCTTGATTCGCTTGACGCTGCTG
Second: CCGATTAACATCACCCATTTCCGTGATGTTAATCGGGTCTTGATTCGCTTGACGCTGCTG
The binding signal of the first is higher: 2.59 z-score for the first, 1.88 z-score for the second.

First: CCGATTAACATCAGGGGAACATATGATGTTAATCGGGTCTTGATTCGCTTGACGCTGCTG
Second: CCGATTAACATCACAGGAATTTCTGATGTTAATCGGGTCTTGATTCGCTTGACGCTGCTG
The binding signal of the first is higher: 4.06 z-score for the first, 1.08 z-score for the second.

First: CCGATTAACATCACCTATTCCCCTGATGTTAATCGGGTCTTGATTCGCTTGACGCTGCTG
Second: CCGATTAACATCAGTATTCCCCATGATGTTAATCGGGTCTTGATTCGCTTGACGCTGCTG
The binding signal of the first is lower: 5.12 z-score for the first, 5.14 z-score for the second.

From publication PMC5700166
